Screens from PubChem.
In the library only some 2.7% were active in any assay of this set; here they are far more common.
ATXN viability = viability counter-screen for ATXN expression inhibitors. S2 cells (HEK-293 line with an ATXN2-luciferase reporter) viability, CellTiter-Fluor protease fluorescence, 24 h. Potency, µM (series often up to 56.7 µM), hits mostly cytotoxic. 400,000 tested, 0.49% active. AID 651635; also: nearly all actives have a fitted effect of over 40% in size
ATXN2 expr inh = ATXN2 expression inhibition | HEK-293 ATXN2-luciferase reporter, luminescence, 24 h | Potency, µM (titrated, usually from 57 µM), for the others: top-dose activity change, negative = inhibition, most hits filed as inhibitors | 360,000 tested, 0.72% active; also: % is scaled to controls: 0 for no effect and ±100 for the full control effect; nearly all actives have a fitted effect of over 55% in size
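qHTS (up to 57 uM final) was run with 24 h compound exposure of reporter cells at 37 °C. Each well was multiplexed: SteadyGlo luminescence measured ATXN2-luciferase expression after a fluorogenic Gly-Phe-AFC viability readout (25 uM final).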
HepG2 tox = counter-screen for TGF-b inhibitors: cytotoxicity in HepG2 cells. Potency, µM (titrated, usually from 46.1 µM), inactives show at the top dose activity change, negative = cytotoxicity, hits mostly cytotoxic. AID 588856. 410,000 tested, 0.76% active. HepG2 CAGA-GFP viability, ATP luminescence, 18 h
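CellTiter-Glo luminescence gave cytotoxicity after 18 hours at 37 degrees C. The cells were HepG2 CAGA-GFP in 1% FBS DMEM, stimulated with 500 pg/mL TGF-beta after compound addition. %Activity was normalised to no-cell wells (complete cell-killing) and DMSO (no toxicity), and curves were fitted and classified.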
TGFb inhibitor = TGF-b pathway inhibition. HepG2 CAGA-GFP TGF-b/SMAD3 reporter, GFP fluorescence, 18 h; TGF-beta stimulated, 500 pg/mL final. 410,000 tested, 1.2% active. Potency, µM (doses to about 46.1 µM), inactives show top-dose activity, negative = inhibition, most hits filed as inhibitors; also: % is scaled to controls: 0 for no effect and ±100 for the full control effect; nearly all actives have a fitted effect of over 65% in size
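Inhibition was scored as loss of TGF-beta-induced (500 pg/mL final, 18 hours, 37 degrees C) GFP in HEPG2 cells carrying a CAGA-GFP reporter, in DMEM with 1% FBS. Well GFP was summed per cell; Activity was normalised to unstimulated and stimulated DMSO wells, then concentration-response fitting.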
12-LOX inh = blocks human arachidonate 12S-lipoxygenase; P18054; purified 12hLO, xylenol orange hydroperoxide absorbance; Potency, µM (series often up to 108 µM), inactives show at the top dose activity change, negative = inhibition, hits mostly inhibitors; 580,000 tested, 1.1% active; AID 1671190; also: % is scaled to controls: 0 for no effect and ±100 for the full control effect
Target sequence (P18054 whole entry, looked up): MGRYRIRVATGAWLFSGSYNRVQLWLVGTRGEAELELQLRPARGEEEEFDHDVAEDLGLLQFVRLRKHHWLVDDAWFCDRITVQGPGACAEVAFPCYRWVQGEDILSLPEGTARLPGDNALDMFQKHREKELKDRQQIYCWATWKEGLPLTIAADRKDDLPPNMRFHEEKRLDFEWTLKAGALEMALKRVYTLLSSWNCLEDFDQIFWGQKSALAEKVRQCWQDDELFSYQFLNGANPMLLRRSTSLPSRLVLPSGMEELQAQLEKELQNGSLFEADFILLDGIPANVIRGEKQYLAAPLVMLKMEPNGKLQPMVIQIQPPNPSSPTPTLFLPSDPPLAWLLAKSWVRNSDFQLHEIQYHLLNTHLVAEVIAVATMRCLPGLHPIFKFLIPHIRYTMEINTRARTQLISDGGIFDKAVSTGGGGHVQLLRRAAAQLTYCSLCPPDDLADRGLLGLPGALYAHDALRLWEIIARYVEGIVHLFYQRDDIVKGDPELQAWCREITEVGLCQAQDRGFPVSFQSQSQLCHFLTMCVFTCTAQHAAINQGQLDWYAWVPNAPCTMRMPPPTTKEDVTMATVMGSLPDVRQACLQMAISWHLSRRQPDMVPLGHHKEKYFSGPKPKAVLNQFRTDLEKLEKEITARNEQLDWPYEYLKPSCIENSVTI
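Purified human 12hLO at 150 nM in 25 mM Hepes, 0.01% Triton X-100, pH 7.0, preincubated 15 min at room temperature with compound. Reaction started with 40 uM arachidonic acid, 30 min at room temperature. Hydroperoxide measured by Fe-xylenol orange, 573/405 nm absorbance ratio.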
* = called active by the depositor; i = inactive; ? = inconclusive; nt = no result given; [ ] = remark or other dose. Calls follow the shape of the dose curve; as a rule, active = well fitted curve in the direction sought with a large enough effect; inconclusive = small, poorly fitted or top-dose-only effect, or another doubt; inactive = no such curve, though single readings can be large; an effect the other way counts as inactive or inconclusive. Potency is read from the fitted curve at half-maximal effect.

SMILES	ATXN viability	ATXN2 expr inh	HepG2 tox	TGFb inhibitor	12-LOX inh
CN(C)CCNc1nc(-c2ccco2)c2c(c1C#N)CC(C)(C)OC2	i	-32%	3%	-19%	-6%
N#CC(=C1C=C(Br)C(=NO)C=C1Cl)c1ccc(Cl)cc1	?	nt	-24%	-26%	?
CCCNc1c(NC(=O)Nc2cccc(OC)c2)c(=O)oc2ccccc12	nt	nt	nt	nt	-23%
CCOC(=O)C1=C(O)c2ccccc2C(=O)/C1=C\c1ccc(C)cc1	nt	?	11µM*	?	10µM*
CCOc1ccc(S(=O)(=O)Nc2cc(SCC(=O)O)c(O)c3ccccc23)cc1	?	nt	13µM*	5µM*	?
O=C(Cc1ccc(Cl)cc1)N1CCC(c2n[nH]c(=O)n2Cc2ccc(F)cc2)CC1	nt	nt	nt	nt	14µM*
COc1cc(/C=N/Nc2cccc(C)c2)cc(Br)c1O	i	3%	0%	0%	2.8µM*
O=C1CCC[C@@H]2CC(N(Cc3cc4ccccc4s3)c3ccccc3)C[C@@H]3CCN1[C@H]23 (stereo not given in full)	nt	nt	21%	-7%	nt
O=C1CCC[C@@H]2C[C@@]3(C[C@@H]4CCN1[C@H]24)Nc1cc(Cl)c(Cl)cc1NC3=NCc1ccccc1	nt	0%	-32%	11µM*	-17%
CC(=O)C1(O)Cc2c(O)c3c(c(O)c2C(OC2CC(N)C(O)C(C)O2)C1)C(=O)c1c(O)cccc1C3=O (stereo not given)	nt	nt	-105%	1.6µM*	nt
CC(NC(=O)c1nn(C)c(=O)c2ccccc12)c1ccc(-c2ccccc2)cc1 (stereo not given)	nt	nt	nt	nt	0%
CCn1c(=O)c2cc(C(=O)NCc3cc(OC)ccc3OC)sc2c2ccccc21	i	-8%	-28%	2.5µM*	-25%
CCc1nc2nc(C)c(NS(=O)(=O)c3cccs3)c(=O)n2[nH]1	i	-10%	-4%	6%	6.3µM*
O=C(c1ccc(Cl)cc1)c1coc2ccc(O)cc12	i	75%	-19%	0%	248%
CCOc1ccc(-c2cc(C(=O)NCCCN3CCN(CC)CC3)c3ccccc3n2)cc1	?	-1%	20µM*	29%	7%
COc1ccc(-c2ccc(C#N)c(SCC(=O)Nc3ccccc3Cl)n2)cc1	nt	nt	nt	nt	-5%
O=c1c2cc(F)ccc2sn1-c1ccccc1	13µM*	?	-94%	11µM*	?
Cc1cc(/C=C(\C#N)c2cccc(C(F)(F)F)c2)c(C)n1C	nt	nt	nt	nt	40µM*
Cc1ccccc1NC(=O)Cc1nc(COC(=O)c2ccc(NC(N)=O)cc2)cs1	i	9%	-2%	-2%	-6%
COc1ccc2nc(NC(=O)c3ccc4c(c3)NC(=O)CS4)sc2c1	nt	nt	nt	nt	18%
Fc1ccc(-c2nc3ccc(Cl)cn3c2Cc2ccccc2C(F)(F)F)cc1	i	68%	-42%	13µM*	-29%
CCOc1ccc(CN(C)c2nc(-c3cccnc3)nc3ccccc23)cc1OC	?	19µM*	-29%	?	1%
O=C1c2ccccc2C(=O)N1CCC#C/C=C1\c2ccccc2C(=O)N1c1ccccc1	28µM*	-15%	1%	?	15%
c1ccc2[nH]c(-c3nn4c(C5CCCCC5)nnc4s3)cc2c1	nt	nt	nt	nt	-18%
Cc1cc(C(=O)OCC(=O)NCC(F)(F)F)c2ccccc2n1	nt	nt	nt	nt	-1%
SMILES	ATXN viability	ATXN2 expr inh	HepG2 tox	TGFb inhibitor	12-LOX inh
COc1ccccc1OCC(=O)OCC(=O)c1cc(Cl)ccc1Cl	nt	nt	nt	nt	0%
CC(C)(C)NC(=O)NC(=O)C[n+]1ccc(Cc2ccc([N+](=O)[O-])cc2)cc1	i	-27%	3.2µM*	-2%	12%
O=C(Cn1nnc(-c2ccccc2)n1)N1CCC(c2nc3ccccc3s2)CC1	nt	nt	nt	nt	40µM*
COc1ccccc1CC(=O)N1CCCc2ncc(C(=O)NCc3ccc(OC)c(OC)c3)cc21	nt	nt	nt	nt	6%
Cc1cccc(Nc2nnc(-c3cc4ccc(O)cc4oc3=O)s2)c1	nt	nt	nt	nt	-12%
Nc1nc(Nc2ccc(S(N)(=O)=O)cc2)nn1C(=O)c1c(F)cccc1F	nt	12µM*	nt	nt	-18%[57.4 µM]
O=C(Nc1ccccc1)C1=C[C@H](c2ccc(C(F)(F)F)cc2)C[C@H](OCc2ccc(CO)cc2)O1	?	?	-32%	13µM*	-15%
COc1ccc(C(=O)NCCSCc2ccccc2Cl)cc1OC	i	11%	-1%	9%	50µM*
CCc1ccc(CCC(=O)NC2CC3CCC2C3)cc1 (stereo not given)	nt	nt	nt	nt	14%
COc1cccc2sc(Nc3nnc(-c4ccc(F)cc4)o3)nc12	nt	?	13µM*	-23%	10%
C=C1CC(Cn2cc(Br)c(=O)[nH]c2=O)(c2ccc(-c3ccccc3)cc2)OC1=O (stereo not given)	?	28µM*	7.1µM*	4.5µM*	?
CCc1ccc(-n2c(SCc3ccccc3F)nc3[nH]ncc3c2=O)cc1	20µM*	?	-109%	?	?
Cc1cc2ccccn2c1C(=O)c1ccc(-c2ccccc2)cc1	nt	nt	nt	nt	0%
CC(OC(=O)c1ccncc1)C(=O)Nc1cccc([N+](=O)[O-])c1 (stereo not given)	i	-22%	-1%	-1%	1%
CN(C)c1ccc(-c2noc([C@@H]3CCCN3Cc3nc4ccccc4n3C)n2)cn1	nt	nt	nt	nt	95%[176 µM]
Nc1nc(N)c2nc(-c3ccccc3)c(N)nc2n1	nt	-1%	-47%	60%	-17%
S=c1[nH]nc(-c2n[nH]c3c2CCC3)n1/N=C/c1cccc2ccccc12	nt	nt	nt	nt	-61%
COc1cc(SC)ccc1C(=O)OC(C)C(=O)c1ccccc1 (stereo not given)	nt	nt	nt	nt	-3%
Cc1csc(NC(=O)C2CCCN(S(=O)(=O)c3ccc(Br)s3)C2)n1 (stereo not given)	i	-18%	5%	18µM*	1%
CCc1cccc(C)c1NC(=S)NCCc1c(C)[nH]c2ccc(C)cc12	i	?	11µM*	13µM*	?
Cc1cccc(/C=C/c2onc(C)c2[N+](=O)[O-])n1	18µM*	?	-166%	0%	3%
CCOCCCNC(=O)C(NC(=O)C1CCC(CC)CC1)C(C)C (stereo not given)	nt	nt	nt	nt	6%
Fc1cc(F)cc(Nc2nc(Cl)nc(NC3CCCC3)n2)c1	25µM*	?	-60%	?	-22%
Cc1nn(CC(=O)N2c3ccccc3NC(=O)C2(C)C)c(C)c1[N+](=O)[O-]	i	nt	1%	?	4%
CC(C)(C)c1ccccc1OCCOCCNCc1ccccc1	?	-35%	-65%	25µM*	-23%
CCC(CO)NS(=O)(=O)c1cc(C)c(Br)cc1Cl (stereo not given)	nt	nt	nt	nt	17%
CC(OC(=O)c1nn(C)c(=O)c2ccccc12)C(=O)Nc1ccc(S(=O)(=O)N2CCCCC2)cc1 (stereo not given)	nt	nt	nt	nt	-26%
